Laboratory results as given in PubChem BioAssay.

These molecules were tested against Voltage-gated potassium channel subunit beta-2 (Rattus norvegicus) (UniProt P62483) (assay: KvBeta positive modulators, primary screen, biochemical, NADPH fluorescence (AID 623;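 note: fluorescence intensity change per second fitted from 20 to 320 s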)). Details: Recombinant KvBeta, NADPH fluorescence decrease slope, 10 min; at 10 µM; stronger effect = lower value;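 active = NADPH fluorescence slope more negative than the mean of all samples by about 3 SD, 99.7% confidence; inactive = the rest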.
Sequence of Voltage-gated potassium channel subunit beta-2 (Rattus norvegicus) (P62483 whole entry, looked up): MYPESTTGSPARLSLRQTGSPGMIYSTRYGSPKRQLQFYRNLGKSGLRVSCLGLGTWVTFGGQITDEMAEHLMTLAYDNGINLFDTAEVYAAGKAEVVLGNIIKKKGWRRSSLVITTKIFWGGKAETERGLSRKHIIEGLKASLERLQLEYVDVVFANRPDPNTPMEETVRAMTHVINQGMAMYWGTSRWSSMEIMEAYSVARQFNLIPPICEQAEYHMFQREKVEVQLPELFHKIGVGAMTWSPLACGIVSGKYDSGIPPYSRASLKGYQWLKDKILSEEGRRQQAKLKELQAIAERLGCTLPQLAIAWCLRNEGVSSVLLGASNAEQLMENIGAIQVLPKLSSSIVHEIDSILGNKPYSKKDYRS

NADPH fluorescence slope, inactive:
CCc1nc(NCCCN2CCOCC2)c2oc3ccccc3c2n1 -3.3e-05
CCOC(=O)N1CCN(C(=O)CSc2cc(C)nc3c(-c4ccccc4OC)c(C)nn23)CC1 1.2e-05
O=C1c2ccccc2C(=O)N1CNc1ccccc1 -1.7e-05
CC(C)(C)OC(=O)N1CC=C2C(C#N)=C(N)C(C#N)(C#N)C(c3cccs3)C2C1 (stereo not given) -2.5e-05
CCOC(=O)Nc1cc(OC)c(OC)cc1Cc1nccc2cc(OC)c(OC)cc12 4.5e-06
Cc1cc(=O)n2nc(-c3ccccc3)sc2n1 -9.5e-06
COc1cccc(C2CC(=O)Nc3c2c(=O)n(C)c(=O)n3C)c1OC (stereo not given) 2e-06
CCOC(=O)N1CCN(c2c(N3CCc4ccccc4C3)c(=O)c2=O)CC1 -2.6e-05
COC(=O)Cc1c(C)c2ccc(OCC(=O)N3CCOCC3)cc2oc1=O -1.5e-05
Cc1cccc(OCC(=O)N(Cc2cccs2)C2CCS(=O)(=O)C2)c1C (stereo not given) -3.9e-05
CN(C)S(=O)(=O)c1ccc(/C(O)=C2/C(=O)C(=O)N(CCN3CCCCC3)C2c2cccnc2)cc1 (stereo not given) 2e-05
CCOC(=O)c1sc2nc(NC(=O)C3CCCCC3)sc2c1C -2.5e-05
O=P1(O)C=C(c2ccccc2)NC(c2ccccc2)=C1 -5e-07
CC1(C)NC(=O)N(CCOc2cccc(Cl)c2Cl)C1=O -6.5e-06
Cn1c(=O)c2c(nc(CN3CCCCC3)n2CCc2ccccc2)n(C)c1=O -1.3e-05
CS(=O)(=O)N1CCN(c2ccccc2NC(=O)c2ccc(-c3ccc(Cl)cc3Cl)o2)CC1 2.6e-05
CCOc1cc2[nH]c(=O)n(CCCCC(=O)NCc3ccco3)c(=O)c2cc1OCC -6e-05
O=C(NCc1ccco1)C1(S(=O)(=O)c2ccc(Cl)cc2)CC1 2e-05
O=C(Nn1c(C2CC2)nc2ccccc2c1=O)c1ccco1 6.6e-05
COCCCN1C(=O)C(=O)/C(=C(/O)c2ccc(OCC(C)C)cc2C)C1c1cccnc1 (stereo not given) 5.8e-06
CCn1c2ccccc2c2cc(Nc3cc(C)nc4ncnn34)ccc21 7.4e-07
COc1cc(NC(=O)C2CCCN2S(=O)(=O)c2cccc3cccnc23)cc(OC)c1OC (stereo not given) -3.4e-05
CCOc1ccc(Cn2nnc(C(=O)NCc3ccc(OC)cc3)c2N)cc1 -2.2e-06
CCOC(=O)c1[nH]c(C)c(C(=O)NCc2ccccn2)c1C -0.000223
COc1ccc2cc(C#N)c(SCC(=O)N3CCCC3)nc2c1 -2.5e-05
Cc1ccccc1Nc1cc2ccccc2c(=O)[nH]1 1.6e-05
O=C(CNc1ccc(Oc2ccccc2)cc1)N1CCOCC1 -0.000138
CCCOC(=O)C1C2C=CC3(CN(c4cccc(Cl)c4)C(=O)C13)O2 (stereo not given) 1.7e-05
COc1cc(NC(=O)c2cc(CC(C)C)on2)c(OC)cc1Cl 5.1e-07
O=S(=O)(Nc1ccccn1)c1ccc(Oc2ccccc2)cc1 -1.6e-05
O=C(c1cc2ccccc2oc1=O)N1CCN(c2ccc(N3CCOCC3)nn2)CC1 -1.8e-05
Cc1ccc(-c2nc(CS(=O)CC(=O)NCCN(CC(C)C)CC(C)C)c(C)o2)cc1 (stereo not given) -2.2e-05
O=c1ccc(S(=O)(=O)N2CCC(Cc3ccccc3)CC2)c[nH]1 -5e-05
O=C(NCCC1=CCCCC1)C1CC(=O)N(C2CCCCCC2)C1 (stereo not given) -6.2e-05
Cc1nn(C(=O)c2ccoc2C)c(N)c1-c1ccccc1 -4.2e-05
Cc1nnc(N2C(=O)c3oc4ccccc4c(=O)c3C2c2ccco2)s1 (stereo not given) -2.5e-05
O=c1[nH]c2sc3c(c2c2nncn12)CCCC3 -0.000261
C=COC(=O)CSc1snc(SCC(=O)OC)c1C#N -4.2e-06
COc1ccc(-n2c(=O)c3c4c(sc3n3c(C)nnc23)CCCC4)cc1 -2.4e-05
CCOC(=O)N1CCC(NC(=O)Cn2ncc3c4ccccc4n(C)c3c2=O)CC1 -2.3e-05
